Results on 18 compounds are retold here after ChEMBL document CHEMBL3988442, “University of Dundee, Small-Polar-MMV Screening Library” (2021).

The target in test [1] is T1, Aspartate--tRNA(Asp/Asn) ligase (Mycobacterium tuberculosis (strain ATCC 25618 / H37Rv)) (UniProt P9WFW3). Also: in the data most compounds retested in dose-response had high values.
T1 sequence (whole entry): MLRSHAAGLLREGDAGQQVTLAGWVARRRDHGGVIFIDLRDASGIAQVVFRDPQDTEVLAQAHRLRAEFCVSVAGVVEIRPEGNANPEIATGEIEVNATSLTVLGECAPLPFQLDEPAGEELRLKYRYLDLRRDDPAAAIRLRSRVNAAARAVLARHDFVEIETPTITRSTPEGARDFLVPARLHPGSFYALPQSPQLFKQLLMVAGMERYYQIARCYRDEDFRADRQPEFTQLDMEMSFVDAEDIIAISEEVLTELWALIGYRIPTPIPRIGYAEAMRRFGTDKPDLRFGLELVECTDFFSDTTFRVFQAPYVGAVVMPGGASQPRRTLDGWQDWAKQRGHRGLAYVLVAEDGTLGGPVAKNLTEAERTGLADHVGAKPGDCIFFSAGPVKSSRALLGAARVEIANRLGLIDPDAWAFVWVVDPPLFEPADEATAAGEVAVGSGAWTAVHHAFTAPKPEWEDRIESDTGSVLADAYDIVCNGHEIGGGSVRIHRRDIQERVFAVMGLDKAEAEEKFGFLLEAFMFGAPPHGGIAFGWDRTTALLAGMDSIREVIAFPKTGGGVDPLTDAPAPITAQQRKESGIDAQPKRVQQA
Briefly: Assay for Asp RNA synthetase-1 from Mycobacterium tuberculosis. The format is functional. More on the design: scale not given: direction of the effect not stated beside the values. Particulars: 30 µM.

Test [2] addresses Shiga toxin 2 (Escherichia coli O157:H7) (UniProt P09385+P09386). Briefly: E. coli 0.157:H7 Shiga Toxin SOP - stx2 screening assay. It is filed as functional. More on the design: scale not given: direction of the effect not stated beside the values. Particulars: 30 µM.

Structures are written as SMILES.

For `Cc1nc(C)n(CC2CCCN2Cc2cc(C)on2)n1` (stereo unspecified), the Percent Effect in test [1] came out at 8.96%; in test [2] it was 8.12%.
The like results for `CCc1n[nH]c(C2CN(C(=O)CCc3cccs3)CCO2)n1` (stereo unspecified) were, in that order, -2.02% and -49.5%.
As for `O=C(Nc1cc(F)ccc1OCC1CCCO1)c1ccc(O)nc1` (stereo unspecified), the Percent Effect in test [1] is 5.1%; in test [2] it was 33.8%.
For `CCn1ccnc1CN1CCOC(CNc2cccnn2)C1` (stereo unspecified), in that order: -0.152% and -18.9%.
The like results for `Cc1ncsc1C(=O)NC1CCN(CC(=O)N(C)c2ccccc2)CC1` were, in that order, -3.57% and 34%.
For `Cc1cnc2n(c1=O)CC(C(=O)Nc1ccccc1Cl)CS2` (stereo unspecified), in that order: -5.41% and -4.63%.
Consider `CC(=O)N1CCN(Cc2nnc(C(C)(C)C)o2)CC1`, for which the Percent Effect was 3.25% in test [1] and -4.69% in test [2].
For `Cc1cccc(OCCC(=O)N2CCCN(CC(N)=O)CC2)c1C`, in that order: -0.457% and 1.67%.
The like results for `CN1CCOC(CNCc2cccc(OCc3ccccn3)c2)C1` (stereo unspecified) were, in that order, -8.22% and -16.3%.
For `O=C(C1=CCCC1)N1CCC[C@]2(C[C@@H](OCc3ccncc3)CO2)C1`, in that order: 5.27% and -14.6%.
For the compound `Cc1cnc(C(=O)N2CCCC(n3ccnc3C)C2)cn1` (stereo unspecified), the Percent Effect was -3.23% in test [1] and -18.1% in test [2].
The like results for `CCC(O)CN1CCN(C(=O)c2ccnc(N(C)C)c2)CC1` (stereo unspecified) were, in that order, -4.29% and -17.1%.
Regarding `NC(=O)NC(=O)CCN1CCCN(c2nccs2)CC1`, the values for the Percent Effect in test [1] and in test [2] were 1.54% and -33.2%, respectively.
The like results for `O=C(N1CCCC1)N1CCC2(CCCN(CCOc3ccccc3)C2)C1` (stereo unspecified) were, in that order, -0.364% and -4.82%.
For `O=C(CCNC(=O)c1ccoc1)Nc1c(F)cccc1F`, in that order: 4.76% and -4.74%.
The like results for `COC(=O)Cn1cccc(S(=O)(=O)N2CCC(C)CC2)c1=O` were, in that order, -4.76% and -36.3%.
In the case of `COC(=O)c1ccccc1NC(=O)c1nc2ccccc2n(C)c1=O`, the Percent Effect in test [1] is 2.38%; in test [2], -9.47%.
As for `CNS(=O)(=O)c1ccc(C(=O)N2CCCC2c2cnn(C)c2)o1` (stereo unspecified), the figures for the Percent Effect in test [1] and in test [2] were -2.58% and -29.3%, respectively.
